The results in this text go back to PubChem BioAssay (EPA / NIEHS).

Inconclusive results are not listed. Calls of active or inactive are those of the source. Rule for the calls: active = hit-call score of the fitted dose curve at least 0.9, where 1 is the maximum; inconclusive = response in the unintended direction; inactive = score below 0.9.

Assay [1] addresses Tyrosine-protein phosphatase non-receptor type 13 (Homo sapiens) (UniProt Q12923). The assay can be described thus: NVS_ENZ_hPTPN13: NovaScreen (NVS) Enzymatic Assay for human Protein Tyrosine Phosphatase Non-receptor Type 13 (PTPN13) (AID 2283205). In short, it runs like this:
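Screened first at a single 25 uM in duplicate; compounds passing the threshold (e.g. 30% inhibition) were rerun in concentration series, top 50 uM. Recombinant enzyme, fluorescent substrate, mobility-shift separation, 0.5 h read. Data fitted as inhibition relative to DMSO.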

In assay [2] the target is Tyrosine-protein phosphatase non-receptor type 14 (Homo sapiens) (UniProt Q15678). The assay can be described thus: NVS_ENZ_hPTPN14: NovaScreen (NVS) Enzymatic Assay for human Protein Tyrosine Phosphatase Non-receptor Type 14 (PTPN14) (AID 2283206). An outline of the steps: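 Fluorescent substrate turnover by recombinant human PTPN14 was measured 0.5 h after compound addition, with substrate and product separated by mobility shift. Single-point screening at 25 uM, then concentration-response up to 50 uM for chemicals meeting threshold (e.g., 30% inhibition).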

The target of assay [3] is human Protein Tyrosine Phosphatase Receptor Type F (PTPRF), PTPRF (gene 5792) (UniProt P10586). Put plainly: NVS_ENZ_hPTPRF: NovaScreen (NVS) Enzymatic Assay for human Protein Tyrosine Phosphatase Receptor Type F (PTPRF) (AID 2283213). In short, it runs like this: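 Cell-free fluorescence enzyme assay with recombinant protein and substrate; product separated by electrophoretic mobility shift. Read 1 h after dosing, single 25 uM duplicate screen, then concentration-response up to 50 uM; loss of signal vs DMSO.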

Assay [4] deals with human Sirtuin 2 (SIRT2), SIRT2 (gene 22933) (UniProt Q8IXJ6). Put plainly: NVS_ENZ_hSIRT2: NovaScreen (NVS) Enzymatic Assay for human Sirtuin 2 (SIRT2) (AID 2283217). In short, it runs like this:
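Single-point duplicate screen at 25 uM, then concentration-response (max 50 uM) for chemicals passing threshold. Enzyme activity of recombinant human SIRT2 measured after 1 hr by fluorescence with mobility-shift separation of product; DMSO baseline.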

Assay [5] has as its target human Sirtuin 1 (SIRT1), SIRT1 (gene 23411) (UniProt Q96EB6). Put plainly: NVS_ENZ_hSIRT1: NovaScreen (NVS) Enzymatic Assay for human Sirtuin 1 (SIRT1) (AID 2283219). An outline of the steps: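 Cell-free recombinant SIRT1 with a fluorescent substrate; substrate and product separated by electrophoretic mobility shift and read by fluorescence intensity, 1 h after dosing. Primary screen at 25 uM in duplicate; hits re-run in concentration-response up to 50 uM, relative to DMSO.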

Assay [6] has as its target human Tropomyosin Receptor Kinase A (TRKA), NTRK1 (gene 4914) (UniProt P04629). Put plainly: NVS_ENZ_hTrkA: NovaScreen (NVS) Enzymatic Assay for human Tropomyosin Receptor Kinase A (TRKA) (AID 2283224). In short, it runs like this: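 Compounds were screened at 25 uM in duplicate, then concentration series to a 50 uM top for those meeting threshold (e.g. 30% inhibition). Enzyme was recombinant human TrkA, incubated 1 h. Product formation was quantified by fluorescence after mobility-shift separation.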

Assay [7] addresses human Protein Tyrosine Phosphatase Non-receptor Type 6 (PTPN6), PTPN6 (gene 5777) (UniProt P29350). Put plainly: NVS_ENZ_hPTPN6: NovaScreen (NVS) Enzymatic Assay for human Protein Tyrosine Phosphatase Non-receptor Type 6 (PTPN6) (AID 2283210). The protocol: NVS_ENZ_hPTPN6 is a biochemical, single-readout assay that uses extracted gene-proteins from SF9 in a cell-free assay. Measurements were taken 1.33 hours after chemical dosing in a 384-well plate.NVS_ENZ_hPTPN6 is one of one assay component(s) measured or calculated from the NVS_ENZ_hPTPN6 assay. It is designed to make measurements of enzyme activity, a form of enzyme reporter, as detected with fluorescence intensity signals by Fluorescence and electrophoretic mobility shift technology.Data from the assay component NVS_ENZ_hPTPN6 was analyzed into 1 assay endpoint. This assay endpoint, NVS_ENZ_hPTPN6, was analyzed in the positive analysis fitting direction relative to DMSO as the negative control and baseline of activity. Using a type of enzyme reporter, loss-of-signal activity can be used to understand changes in the enzymatic activity as they relate to the gene PTPN6. Furthermore, this assay endpoint can be referred to as a primary readout, because this assay has produced multiple assay endpoints where this one serves a enzymatic activity function. To generalize the intended target to other relatable targets, this assay endpoint is annotated to the phosphatase intended target family, where the subfamily is non-receptor tyrosine phosphatase. […]

Assay [8] deals with human SRC Proto-Oncogene, Non-receptor Tyrosine Kinase (SRC), SRC (gene 6714) (UniProt P12931). Put plainly: NVS_ENZ_hSRC: NovaScreen (NVS) Enzymatic Assay for human SRC Proto-Oncogene, Non-receptor Tyrosine Kinase (SRC) (AID 2283223). An outline of the steps: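 Compounds passing 30% inhibition at 25 uM (duplicate) were titrated to a top concentration of 50 uM. Enzyme activity read by fluorescence with mobility-shift substrate/product separation after 1 h; DMSO baseline.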

Sequence of Tyrosine-protein phosphatase non-receptor type 13 (Homo sapiens) (Q12923 whole entry, looked up): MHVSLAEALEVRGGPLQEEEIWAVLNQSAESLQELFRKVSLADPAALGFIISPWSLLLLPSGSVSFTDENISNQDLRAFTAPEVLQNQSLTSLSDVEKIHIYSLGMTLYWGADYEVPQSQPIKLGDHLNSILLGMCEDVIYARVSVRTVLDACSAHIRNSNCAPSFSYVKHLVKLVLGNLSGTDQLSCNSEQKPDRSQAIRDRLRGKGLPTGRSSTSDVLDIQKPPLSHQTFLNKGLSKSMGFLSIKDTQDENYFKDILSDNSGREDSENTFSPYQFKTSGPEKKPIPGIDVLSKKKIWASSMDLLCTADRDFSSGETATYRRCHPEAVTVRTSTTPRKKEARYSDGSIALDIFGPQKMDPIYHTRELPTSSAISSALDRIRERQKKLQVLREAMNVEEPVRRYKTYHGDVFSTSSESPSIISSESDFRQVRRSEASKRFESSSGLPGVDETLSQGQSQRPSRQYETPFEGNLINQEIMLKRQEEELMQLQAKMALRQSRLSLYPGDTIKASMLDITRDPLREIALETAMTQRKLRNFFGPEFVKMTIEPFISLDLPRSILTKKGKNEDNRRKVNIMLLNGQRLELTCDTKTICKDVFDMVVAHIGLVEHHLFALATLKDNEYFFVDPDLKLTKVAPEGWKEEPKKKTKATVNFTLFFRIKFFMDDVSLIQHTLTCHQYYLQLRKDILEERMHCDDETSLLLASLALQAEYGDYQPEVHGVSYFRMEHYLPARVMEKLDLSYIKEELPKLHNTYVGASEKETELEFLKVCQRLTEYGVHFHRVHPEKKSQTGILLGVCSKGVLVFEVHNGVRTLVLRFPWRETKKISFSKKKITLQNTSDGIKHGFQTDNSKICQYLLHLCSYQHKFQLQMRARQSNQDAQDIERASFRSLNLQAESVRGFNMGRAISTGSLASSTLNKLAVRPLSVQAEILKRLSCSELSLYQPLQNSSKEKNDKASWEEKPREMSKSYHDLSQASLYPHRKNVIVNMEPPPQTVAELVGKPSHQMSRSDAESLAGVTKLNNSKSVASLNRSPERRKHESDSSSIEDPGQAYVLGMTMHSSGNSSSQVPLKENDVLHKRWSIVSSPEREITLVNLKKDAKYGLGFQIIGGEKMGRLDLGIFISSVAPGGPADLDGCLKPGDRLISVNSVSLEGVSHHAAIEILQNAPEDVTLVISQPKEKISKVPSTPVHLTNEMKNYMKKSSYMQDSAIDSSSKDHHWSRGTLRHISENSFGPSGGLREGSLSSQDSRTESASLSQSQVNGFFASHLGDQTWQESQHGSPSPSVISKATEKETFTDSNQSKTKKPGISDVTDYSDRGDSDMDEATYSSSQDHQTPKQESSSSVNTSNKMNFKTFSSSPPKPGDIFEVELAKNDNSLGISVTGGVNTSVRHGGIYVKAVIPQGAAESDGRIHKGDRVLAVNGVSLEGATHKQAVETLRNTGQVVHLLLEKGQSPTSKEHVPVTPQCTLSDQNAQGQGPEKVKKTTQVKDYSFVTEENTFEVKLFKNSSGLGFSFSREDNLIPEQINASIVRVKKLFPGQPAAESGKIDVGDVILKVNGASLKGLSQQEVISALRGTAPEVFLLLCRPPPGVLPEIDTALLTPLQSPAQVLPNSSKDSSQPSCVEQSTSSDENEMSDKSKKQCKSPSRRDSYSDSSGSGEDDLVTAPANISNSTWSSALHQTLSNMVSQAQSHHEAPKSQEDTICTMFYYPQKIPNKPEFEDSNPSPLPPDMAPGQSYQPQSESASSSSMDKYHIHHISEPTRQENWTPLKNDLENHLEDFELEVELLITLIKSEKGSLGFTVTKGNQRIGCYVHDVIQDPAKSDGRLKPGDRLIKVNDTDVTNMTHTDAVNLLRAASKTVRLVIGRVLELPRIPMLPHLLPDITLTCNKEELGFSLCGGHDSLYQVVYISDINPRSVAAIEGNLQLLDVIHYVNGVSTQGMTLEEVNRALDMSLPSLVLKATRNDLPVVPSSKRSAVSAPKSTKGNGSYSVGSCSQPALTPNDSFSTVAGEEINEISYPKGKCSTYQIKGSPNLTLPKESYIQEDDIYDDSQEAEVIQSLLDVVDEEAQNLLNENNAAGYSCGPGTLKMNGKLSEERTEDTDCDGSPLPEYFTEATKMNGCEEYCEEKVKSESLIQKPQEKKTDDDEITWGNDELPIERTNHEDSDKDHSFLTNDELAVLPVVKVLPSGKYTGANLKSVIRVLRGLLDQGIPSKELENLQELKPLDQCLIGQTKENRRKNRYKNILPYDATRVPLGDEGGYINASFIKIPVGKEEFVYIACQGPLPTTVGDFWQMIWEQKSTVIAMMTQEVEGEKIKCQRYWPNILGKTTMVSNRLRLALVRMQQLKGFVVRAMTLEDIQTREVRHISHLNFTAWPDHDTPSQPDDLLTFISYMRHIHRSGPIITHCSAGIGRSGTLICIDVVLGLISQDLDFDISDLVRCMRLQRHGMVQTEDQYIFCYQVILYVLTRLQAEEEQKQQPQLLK
Sequence of Tyrosine-protein phosphatase non-receptor type 14 (Homo sapiens) (Q15678 whole entry, looked up): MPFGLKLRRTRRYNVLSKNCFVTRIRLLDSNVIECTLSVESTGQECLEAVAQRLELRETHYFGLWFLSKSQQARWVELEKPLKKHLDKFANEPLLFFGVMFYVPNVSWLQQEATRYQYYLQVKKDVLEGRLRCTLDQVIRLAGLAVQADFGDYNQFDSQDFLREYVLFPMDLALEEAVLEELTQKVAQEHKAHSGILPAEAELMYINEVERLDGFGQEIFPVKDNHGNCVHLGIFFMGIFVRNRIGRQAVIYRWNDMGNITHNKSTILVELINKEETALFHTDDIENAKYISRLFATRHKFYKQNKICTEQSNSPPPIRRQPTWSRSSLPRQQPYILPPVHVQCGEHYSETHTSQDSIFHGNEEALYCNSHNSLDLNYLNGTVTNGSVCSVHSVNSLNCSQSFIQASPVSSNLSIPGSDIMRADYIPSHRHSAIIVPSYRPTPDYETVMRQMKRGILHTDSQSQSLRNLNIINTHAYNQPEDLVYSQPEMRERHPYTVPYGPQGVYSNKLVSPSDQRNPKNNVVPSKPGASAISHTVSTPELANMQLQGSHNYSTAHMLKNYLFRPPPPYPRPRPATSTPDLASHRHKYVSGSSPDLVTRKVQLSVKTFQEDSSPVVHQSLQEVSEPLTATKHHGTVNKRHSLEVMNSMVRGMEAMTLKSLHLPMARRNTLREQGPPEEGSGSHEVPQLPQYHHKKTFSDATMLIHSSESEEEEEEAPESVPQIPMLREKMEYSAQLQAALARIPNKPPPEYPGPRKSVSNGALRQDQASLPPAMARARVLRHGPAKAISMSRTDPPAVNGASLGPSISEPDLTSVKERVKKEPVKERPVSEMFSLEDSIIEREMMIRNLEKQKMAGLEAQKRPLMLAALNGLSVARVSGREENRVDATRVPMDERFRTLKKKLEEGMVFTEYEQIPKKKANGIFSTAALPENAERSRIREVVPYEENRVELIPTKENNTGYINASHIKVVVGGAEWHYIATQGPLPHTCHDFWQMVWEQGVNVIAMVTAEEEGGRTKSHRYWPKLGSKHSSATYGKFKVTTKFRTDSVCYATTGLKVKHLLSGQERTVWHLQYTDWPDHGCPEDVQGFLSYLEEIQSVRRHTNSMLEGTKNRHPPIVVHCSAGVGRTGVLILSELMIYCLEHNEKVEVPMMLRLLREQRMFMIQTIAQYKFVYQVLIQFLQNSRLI
Sequence of human Protein Tyrosine Phosphatase Non-receptor Type 6 (PTPN6), PTPN6 (gene 5777) (P29350 whole entry, looked up): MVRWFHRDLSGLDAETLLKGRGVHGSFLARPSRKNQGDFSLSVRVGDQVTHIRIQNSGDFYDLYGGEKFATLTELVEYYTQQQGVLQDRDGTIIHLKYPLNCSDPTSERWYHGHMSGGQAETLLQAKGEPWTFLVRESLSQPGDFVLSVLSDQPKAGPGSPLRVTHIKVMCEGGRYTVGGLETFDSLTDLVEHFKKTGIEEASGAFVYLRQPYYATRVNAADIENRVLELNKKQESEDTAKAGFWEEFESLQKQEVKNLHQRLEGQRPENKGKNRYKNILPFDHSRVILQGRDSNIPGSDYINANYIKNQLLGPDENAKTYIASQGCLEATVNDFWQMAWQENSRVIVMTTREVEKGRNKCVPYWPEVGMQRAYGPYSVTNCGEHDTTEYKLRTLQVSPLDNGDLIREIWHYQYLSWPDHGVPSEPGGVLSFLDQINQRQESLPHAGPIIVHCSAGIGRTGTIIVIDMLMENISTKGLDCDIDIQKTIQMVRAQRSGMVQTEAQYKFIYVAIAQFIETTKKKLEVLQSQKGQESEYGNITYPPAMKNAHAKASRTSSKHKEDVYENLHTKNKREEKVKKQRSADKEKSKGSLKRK
Sequence of human Tropomyosin Receptor Kinase A (TRKA), NTRK1 (gene 4914) (P04629 whole entry, looked up): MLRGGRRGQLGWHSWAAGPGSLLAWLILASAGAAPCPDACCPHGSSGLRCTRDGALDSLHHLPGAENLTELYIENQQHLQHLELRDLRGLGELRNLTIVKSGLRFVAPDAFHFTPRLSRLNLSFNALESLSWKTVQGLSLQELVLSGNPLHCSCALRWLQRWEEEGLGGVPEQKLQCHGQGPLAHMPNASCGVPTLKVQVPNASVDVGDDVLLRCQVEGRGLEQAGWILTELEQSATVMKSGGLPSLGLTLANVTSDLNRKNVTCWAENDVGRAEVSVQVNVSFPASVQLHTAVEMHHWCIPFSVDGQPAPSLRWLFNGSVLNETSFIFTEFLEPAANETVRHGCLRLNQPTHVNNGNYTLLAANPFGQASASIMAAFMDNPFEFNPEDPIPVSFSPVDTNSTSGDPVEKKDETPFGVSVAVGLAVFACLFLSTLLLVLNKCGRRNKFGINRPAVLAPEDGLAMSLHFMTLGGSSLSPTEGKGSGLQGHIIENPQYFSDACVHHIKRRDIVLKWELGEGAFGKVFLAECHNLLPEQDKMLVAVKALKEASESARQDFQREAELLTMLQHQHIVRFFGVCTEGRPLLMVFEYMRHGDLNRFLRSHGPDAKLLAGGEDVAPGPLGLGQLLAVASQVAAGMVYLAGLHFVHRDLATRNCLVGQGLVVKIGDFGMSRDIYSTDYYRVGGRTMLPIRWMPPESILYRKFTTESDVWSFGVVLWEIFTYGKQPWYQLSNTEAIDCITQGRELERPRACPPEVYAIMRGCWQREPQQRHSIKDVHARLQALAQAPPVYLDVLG

As for `CC/C(=C(\c1ccccc1)c1ccc(OCCN(C)C)cc1)c1ccccc1`, the AC50 in assay [1] was 12.1 µM (active). Moreover, the compound was classed as inactive in assay [2] and in assay [3].

Consider `O=C(c1ccc(OCCN2CCCCC2)cc1)c1c(-c2ccc(O)cc2)sc2cc(O)ccc12`, for which the AC50 is 30.9 µM (active) in assay [1], 17.8 µM (active) in assay [5] and 25 µM (active) in assay [6]. In addition, the compound was called inactive in assay [2] and in assay [4].

Regarding `CCCCOCCOCCO`, the compound was classed as inactive in assay [7].

For `C#C[C@]1(O)CC[C@H]2[C@@H]3CCc4cc(O)ccc4[C@H]3CC[C@@]21C`, in assay [8], the AC50 was 38.4 µM (active).

For orientation: AC50 means the concentration at which the activity in the assay is half-maximal.
